IDE exosite inh: insulin-degrading enzyme (human) exo-site inhibition; purified IDE, FL-6b probe fluorescence polarization; stronger effect = lower value; z-score at 20 µM; actives 6.3% (n = 17,000);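 active = z-score of -3 or lower, meaning strong loss of probe binding signal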;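 note: His-tagged human IDE residues 42-1019 made in E. coli with 30 nM FL-6b probe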
Numbers without * were called inactive; ! = not confirmed by another sample. The full list was thinned out, with hits kept by preference.

SMILES	IDE exosite inh
O=C(O)C[C@H]1C=C[C@@H](NC(=O)Nc2cc(F)ccc2F)[C@H](CO)O1	0.46
O=C(C[C@@H]1CC[C@@H](NS(=O)(=O)c2ccccc2F)[C@@H](CO)O1)NCCCN1CCOCC1	0.2
CCC(=O)N1CC(=O)N2[C@H](C1)[C@@H](c1ccc(-c3ccccc3F)cc1)[C@@H]2CO	-8*
O=C(C1CCC1)N1CC(=O)N2[C@H](C1)[C@H](c1ccc(-c3ccccc3F)cc1)[C@@H]2CO	-0.87
O=C(CN1CCOCC1)N1CCCCN2[C@H](C1)[C@@H](c1ccc(-c3ccccc3F)cc1)[C@@H]2CO	-1.4
Cc1ccc(-c2ccc([C@H]3[C@@H](CO)N4C(=O)CN(C(=O)NC(C)C)C[C@@H]34)cc2)cc1	-0.36
CCC(=O)N1[C@@H](CO)[C@@H](c2ccc(-c3cccnc3)cc2)[C@@H]1CN(CC)C(C)=O	1.6
O=C(CC1CC1)N1CC(=O)N2[C@@H](CO)[C@@H](c3ccc(C#Cc4ccccc4)cc3)[C@@H]2C1	-11*
Cc1ccccc1-c1ccc([C@H]2[C@H]3CN(C(=O)Cc4ccccn4)CC(=O)N3[C@H]2CO)cc1	-8.9*
OC[C@@H]1[C@@H](c2ccc(/C=C/c3ccccc3)cc2)[C@H]2CN(Cc3ccncc3)CCCCN12	-5.2*
COCC(=O)N1[C@H](CO)[C@@H](c2ccccc2)[C@@H]1C#N	3.1
O=C(Nc1ccccc1F)N1CCCCN2[C@H](CO)[C@@H](c3ccc(C#Cc4ccccc4)cc3)[C@@H]2C1	-0.69
C[C@@H](O)C#Cc1ccc([C@H]2[C@H](CO)N3CCCCN(C(=O)c4cccc(F)c4)C[C@@H]23)cc1	-0.062
O=C(C1CCCC1)N1CC(=O)N2[C@@H](CO)[C@H](c3ccc(-c4ccccc4F)cc3)[C@@H]2C1	-5.7*
CN1C(=O)c2cc(NC(=O)c3ccc(C(F)(F)F)cc3)ccc2OC[C@H]2O[C@H](CC(=O)NCc3ccc4c(c3)OCO4)CC[C@@H]21	-0.98
COCC#Cc1ccc([C@@H]2[C@H](CO)N3CCCCN(C(=O)NC4CCCC4)C[C@@H]23)cc1	-1.1
CCCNC(=O)N(Cc1cccnc1)C[C@H]1N[C@H](CO)[C@@H]1c1ccccc1	-1.3
C[C@@H]1CN([C@@H](C)CO)C(=O)c2cc(NS(=O)(=O)c3ccc(Cl)cc3)ccc2O[C@@H](C)CCCCO[C@@H]1CN(C)Cc1ccncc1	0.48
CO[C@H](CN(C)S(=O)(=O)c1ccc(C)cc1)[C@@H](C)CN([C@@H](C)CO)S(=O)(=O)c1cccc(Cl)c1	0.0054
CCC(=O)N1[C@@H](CO)[C@@H](c2ccccc2)C12CN(C(=O)c1ccc3c(c1)OCO3)C2	0.67
O=C(CC1CC1)N1CC(=O)N2[C@H](CO)[C@H](c3ccc(C#Cc4ccccc4)cc3)[C@@H]2C1	-10*
O=C(c1ccncc1)N1CC(=O)N2[C@H](C1)[C@H](c1ccc(C#CCC3CCCC3)cc1)[C@@H]2CO	3.6
Cc1ccccc1-c1ccc(C2[C@H]3CNC[C@@H]2N3S(=O)(=O)c2ccc(F)cc2)cc1 (stereo partly specified)	0.51
CC(=O)N1[C@@H](CO)[C@H](c2ccccc2)[C@@H]1CN(CC(C)C)C(=O)c1ccccn1	-0.77
CCS(=O)(=O)N1CC2(CN(C(=O)NC(C)C)[C@H](CO)c3c2c2ccc(OC)cc2n3C)C1	-0.42
SMILES	IDE exosite inh
C/C=C/c1ccc([C@H]2[C@H]3CN(C(=O)Nc4ccc(OC)cc4)CC(=O)N3[C@H]2CO)cc1	-5.1*
CC(C)NC(=O)N1CCCCN2[C@H](CO)[C@H](c3ccc(C#Cc4ccccc4F)cc3)[C@@H]2C1	-6.4*
N#C[C@@H]1[C@@H](c2ccc(-c3ccccc3F)cc2)[C@H](CO)N1C(=O)c1ccccn1	0.9
O=C(c1ccncc1)N1CC(=O)N2[C@H](C1)[C@H](c1ccc(-c3ccccc3F)cc1)[C@@H]2CO	-0.15
O=C(c1ccncc1)N1CC(=O)N2[C@H](C1)[C@@H](c1ccc(-c3ccccc3F)cc1)[C@@H]2CO	-7.4*
COc1cccc(-c2ccccc2[C@H]2[C@@H](C#N)N(C(=O)Cc3ccccc3)[C@@H]2CO)c1	-1.6
COc1ccc(NC(=O)N2CC(=O)N3[C@@H](CO)[C@@H](c4ccc(-c5ccc(C)cc5)cc4)[C@@H]3C2)cc1	0.082
COc1ccccc1C#Cc1ccc([C@@H]2[C@H](CO)N3CCCCN(S(C)(=O)=O)C[C@@H]23)cc1	-18*
OC[C@@H]1[C@H](c2ccc(C3=CCCC3)cc2)[C@H]2CN(Cc3cncnc3)CCCCN12	0.59
CC(C)NC(=O)N1CC2(C1)[C@H](c1ccccc1)[C@H](CO)N2Cc1cncnc1	0.93
COc1cccc(C#Cc2ccc([C@@H]3[C@H]4CN(C(=O)c5ccccc5)CC(=O)N4[C@H]3CO)cc2)c1	3.7
COCC(=O)N1CCCCN2[C@H](CO)[C@@H](c3ccc(C#Cc4ccc(OC)cc4)cc3)[C@H]2C1	1.7
O=C(NC1CCCC1)N1CC(=O)N2[C@@H](CO)[C@H](c3ccc(-c4ccc(F)cc4)cc3)[C@@H]2C1	-0.029
CC(C)NC(=O)N1CCCCN2[C@H](CO)[C@H](c3ccc(C#C[C@H](C)O)cc3)[C@@H]2C1	-0.26
COc1cccc(-c2ccccc2[C@@H]2[C@H](C#N)N(C(=O)Cc3ccccc3)[C@H]2CO)c1	0.95
O=C(C[C@H]1C[C@H]2c3cc(NC(=O)c4ccc5c(c4)OCO5)ccc3O[C@H]2[C@@H](CO)O1)NCCN1CCCCC1	-0.42
CO[C@@H]1CN(C)C(=O)c2ccc(NS(=O)(=O)CC(F)(F)F)cc2OC[C@@H](C)N(Cc2nccs2)C[C@H]1C	-0.55
N#C[C@@H]1[C@@H](c2ccc(C#CC3CCCCC3)cc2)[C@H](CO)N1C(=O)Nc1ccc(F)cc1	2.7
COCC(=O)N1CC(=O)N2[C@@H](CO)[C@@H](c3ccc(C#CCc4ccccc4)cc3)[C@@H]2C1	-4.7*
CCCC#Cc1ccc([C@@H]2[C@@H](CO)N3C(=O)CN(C(=O)Nc4cc(F)ccc4F)C[C@@H]23)cc1	3.4
CCCC#Cc1ccc([C@@H]2[C@@H](CO)N3C(=O)CN(C(=O)c4ccccn4)C[C@@H]23)cc1	-0.34
COc1cccc(S(=O)(=O)Nc2ccc3c(c2)C(=O)N(C)[C@H]2CC[C@H](CC(=O)NCC4CCCCC4)O[C@@H]2CO3)c1	-0.74
Cn1cnc(S(=O)(=O)N2CCCCN3[C@H](CO)[C@@H](c4ccc(-c5ccc(F)cc5)cc4)[C@H]3C2)c1	2.2
C[C@H]1CN([C@@H](C)CO)C(=O)CCCn2cc(nn2)CO[C@H]1CN(C)C(=O)Nc1cccc2ccccc12	-0.74
O=C(CC1CC1)N1CC(=O)N2[C@@H](CO)[C@H](c3ccc(/C=C/c4ccccc4)cc3)[C@@H]2C1	-5*
CCC(=O)N1CC(=O)N2[C@H](CO)[C@H](c3ccc(-c4ccncc4)cc3)[C@@H]2C1	1.1
COc1ccccc1NC(=O)N1CC(=O)N2[C@H](CO)[C@H](c3ccc(C#Cc4ccc(F)cc4)cc3)[C@@H]2C1	4.6
CCS(=O)(=O)N(C)C[C@@H]1N[C@H](CO)[C@@H]1c1ccc(C#CC2CCCC2)cc1	4.3
Cc1cccc(-c2ccc(C3[C@@H]4CN(C(=O)c5ccncc5)C[C@H]3N4)cc2)c1 (stereo partly specified)	-2.9
COc1ccc(C#Cc2ccc3c(c2)[C@@H]2[C@@H](CCN2C(=O)C2CCOCC2)[C@@H](CO)N3)cc1	2.7

Screens: PubChem BioAssay, Broad Institute
